A selection: hits, their analogues and other compounds. The true share with any hit is near 2.3%.
M1 antag = blocks human M1 muscarinic receptor. P11229. CHO-K1 hM1, Fluo-8 calcium fluorescence, ACh EC80 antagonist. inhibition, % at 3 µM. actives 1.3% (n = 360,000);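 active = percent inhibition above its own plate's cutoff, namely the mean of that plate's compound wells plus 3 SD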;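 also: peak over basal fluorescence ratio during 140 s after agonist addition; 0% = ACh EC80 plus DMSO and 100% = DMSO alone without agonist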
Target sequence (P11229 whole entry, looked up): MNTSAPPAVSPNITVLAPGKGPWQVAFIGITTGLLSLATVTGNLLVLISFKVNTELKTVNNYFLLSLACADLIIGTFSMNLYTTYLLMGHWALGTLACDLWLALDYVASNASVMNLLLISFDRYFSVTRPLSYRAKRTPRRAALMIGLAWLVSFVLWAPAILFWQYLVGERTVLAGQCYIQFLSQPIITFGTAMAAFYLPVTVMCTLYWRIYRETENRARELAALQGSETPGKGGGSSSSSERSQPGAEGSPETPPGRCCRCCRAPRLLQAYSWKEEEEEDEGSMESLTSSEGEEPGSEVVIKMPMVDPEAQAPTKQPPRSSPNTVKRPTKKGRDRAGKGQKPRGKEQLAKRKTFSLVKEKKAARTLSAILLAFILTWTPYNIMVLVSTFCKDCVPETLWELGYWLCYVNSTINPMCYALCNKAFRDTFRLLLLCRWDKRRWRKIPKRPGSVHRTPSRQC
CHO-K1 Ca antag = M1 antagonist counterscreen hit in parental CHO-K1 cells. ATP-induced calcium, Fluo-8 fluorescence. inhibition, % at 3 µM. actives 0.6% (n = 360,000);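 active = inhibition above a per-plate cutoff, the plate's mean sample inhibition plus 3 SD, cut at about 24% in these data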;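 also: 0% = DMSO plus EC80 ATP and 100% = DMSO alone without ATP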
CHRM1 PAM = human CHRM1 positive allosteric modulation | CHO-K1 hM1, Fluo-8 calcium fluorescence, ACh EC20; 0% = ACh EC20, 100% = maximal ACh | activation, % at 3 µM | actives 0.088% (n = 360,000) | AID 588819; in the data active = activation above about 19%, passing the limit was not always enough
M1 ag = activates human CHRM1 receptor | activation, % at 3 µM | P11229 | CHO-K1 hM1, Fluo-8 calcium fluorescence, agonist mode; 0% DMSO, 100% acetylcholine EC100 | actives 0.33% (n = 360,000);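 active = activation above the run's mean compound activation plus 3 SD, cut at about 16% in these data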;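 also: peak over basal fluorescence ratio within a 140 s kinetic read after compound addition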
CHO-K1 Ca ag = counter-screen for M1 agonists: effect in parental CHO-K1 cells | AID 602248 | actives 0.48% (n = 360,000) | Fluo-8 calcium fluorescence; scaled to maximal ATP response, vehicle zero | activation, % at 3 µM; in the data active = activation above about 15%;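 also: untransfected CHO-K1 host cells lacking M1 receptor as counterscreen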
M1 PAM parental = nonselective activator or artifact in parental CHO-K1 calcium assay. actives 0.02% (n = 360,000). activation, % at 3 µM. AID 602247. ATP EC20, Fluo-8 calcium fluorescence; 0% at ATP EC20, 100% at ATP max;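 active = activation above the run cutoff, the mean activation of all test compounds plus 3 SD, cut at about 40% in these data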;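 also: peak over basal fluorescence ratio in a 140 s read after ATP addition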
Active calls of the source: *; nt = not tested or not shown.

SMILES | M1 antag | CHO-K1 Ca antag | CHRM1 PAM | M1 ag | CHO-K1 Ca ag | M1 PAM parental
O=C(Nc1cccc(S(=O)(=O)N2CCCC2)c1)c1cccc(S(=O)(=O)N2CCOCC2)c1 | 29* | 1 | -19 | -8 | 3 | -5
N#C/C(=C/c1ccc(-c2ccc(S(N)(=O)=O)cc2)o1)C(=O)Nc1ccccc1 | 23 | 28* | -15 | -3 | 4 | 11
CC(=O)C1=CCC(c2ccc(Br)cc2)N(S(=O)(=O)c2ccc(C)cc2)C1 (configuration not stated) | 37* | 13 | -24 | -9 | 4 | 11
O=C(C[n+]1ccccc1)N/N=C/c1ccc(Br)cc1 | -1 | -9 | 6 | -7 | 0 | 15
O=C(NC1CCCCCC1)c1ccc([N+](=O)[O-])s1 | -6 | -4 | 1 | -5 | 1 | -5
O=C(CCNS(=O)(=O)c1ccc2nsnc2c1)N1CCN(c2ccncc2)CC1 | 62* | -16 | -30 | -10 | 0 | 10
O=C(CCc1nc2ccccc2c(=O)[nH]1)Nc1nc(-c2cccs2)cs1 | 4 | 9 | 0 | 2 | 18* | 9
CC(C)/C=C1\CC/C(=C\c2ccc(N(C)C)cc2)C1=O | 46* | 29* | -12 | 52* | 29* | 6
CCc1ccc(N(C(=O)c2ccoc2C)C(C(=O)NC2CCCC2)c2ccc(OC)cc2)cc1 (configuration not stated) | 16 | 28* | -8 | -6 | -1 | -14
CCN(CC)CC#Cc1ccc(C)cc1 | 3 | -1 | -2 | -5 | 1 | 4
CCOC(=O)c1sc(NC(=O)CSc2nc(C)cc(C)n2)c(C#N)c1C | -7 | -3 | 5 | -2 | 0 | 9
COc1ccc(S(=O)(=O)CCC(=O)N2CCN(c3ccc([N+](=O)[O-])cc3)CC2)cc1 | 48* | -11 | -19 | 0 | 10 | -3
N[C@@H](CO)c1nnc([C@H](CC(=O)O)NC(=O)C2CCNCC2)o1 | -8 | -11 | 12 | -1 | 0 | 26
CCn1c(SCc2cccc(C)c2)nnc1-c1ccc(C)cc1 | 11 | -3 | -3 | -6 | 16* | 19
Cc1noc(C)c1CSCC(=O)Nc1nc(-c2ccc(F)c(F)c2)cs1 | 35* | 17 | -16 | -1 | 6 | -24
COc1cc(Br)cc(CN2CCN(C/C=C/c3ccccc3)CC2)c1O | 96* | -24 | -32 | -13 | 4 | 21
O=C1c2cccc3cccc(c23)C(=O)N1CCCN1CCN(c2ccc(F)cc2)CC1 | -7 | 1 | -4 | -6 | 3 | 3
CC(NC(=O)C12CC3CC(CC(O)(C3)C1)C2)c1ccc(Cl)cc1Cl (configuration not stated) | -15 | -10 | 13 | -2 | 0 | 8
CC(=O)C1=C(C)OC(N)=C(C#N)C1c1cc2cc(C)c(C)cc2nc1Cl (configuration not stated) | 1 | 13 | 10 | -3 | 0 | -6
CSc1n[nH]c(=O)n1C1CCCCC1 | 4 | 1 | -1 | -6 | 18* | 1
Cc1cc(OC2CCCCC2)nc(NCc2ccccc2)n1 | -3 | 5 | 4 | -3 | 0 | -2
COc1ccc(Cl)cc1C(=O)CSc1nnnn1C1CCCCC1 | 27* | -1 | -16 | -3 | 0 | 5
CC(=O)N1CCN(CC(=O)Nc2ccc([N+](=O)[O-])cc2Br)CC1 | 17 | -7 | -7 | -4 | 1 | 8
COc1ccc(Cc2nnc(NC(=O)c3ccc(C)cc3)s2)cc1OC | -8 | -11 | 4 | -3 | 0 | 2
COc1ccc(-c2nc3c4ccccc4ccn3c2Cc2ccsc2)cc1OC | 18 | 24* | -15 | -8 | 0 | -11
SMILES | M1 antag | CHO-K1 Ca antag | CHRM1 PAM | M1 ag | CHO-K1 Ca ag | M1 PAM parental
N#CC1(NC(=O)COC(=O)c2nc(Cl)c(Cl)c(N)c2Cl)CCCCC1 | -5 | 5 | 5 | 2 | 1 | -6
CCc1nc(Cl)c(C#N)c2c1CCCC2 | -2 | -12 | 9 | -10 | 0 | 32
NS(=O)(=O)c1ccc(CCN=Cc2ccccc2O)cc1 | -13 | -3 | 12 | -5 | 0 | 21
COc1ccc(/C=C2\CN(Cc3ccccc3)C/C(=C\c3ccc(OC)cc3OC)C2=O)c(OC)c1 | 29* | 9 | -7 | 0 | 4 | 4
O=C(NC1CCCc2c1cnn2-c1cc(F)cc(F)c1)c1ccncc1 (configuration not stated) | -10 | -8 | 6 | -4 | 2 | -8
O=C(NC(=S)NNC(=O)c1ccc(Cl)cc1Cl)c1cccnc1 | 2 | 11 | 1 | -3 | 0 | -5
CCOC(=O)C1=C(COC(=O)/C=C/c2ccccc2F)NC(=O)NC1C (configuration not stated) | 27* | 21 | -13 | 0 | 2 | -31
Cc1ccc(C(=O)Nc2cc(C)nn2CCC#N)cc1 | -7 | -8 | 1 | -4 | 0 | -2
CCC(C)c1ccc(C(C)NC(=S)NCc2ccc(F)cc2)cc1 (configuration not stated) | 34* | 0 | -17 | -6 | 2 | -2
COc1ccc(/C=C2\CN(Cc3ccccc3)C/C(=C\c3ccc(OC)cc3)C2=O)cc1 | -8 | 4 | 4 | -5 | 0 | 1
COc1ccc(-c2csc(NC(=O)C3=NN(c4ccccc4)C(=O)CC3)n2)cc1 | 24* | 10 | -18 | -6 | 9 | 12
COc1ccc(N2CCN(C(=O)CN3CCN(C(c4ccccc4)c4ccccc4)CC3)CC2)cc1 | 65* | -16 | -24 | -10 | 1 | 26
O=C(CNC(=O)c1ccco1)OCC(=O)c1ccc(Cl)cc1Cl | -14 | -10 | 11 | 0 | 1 | 18
CC1CC(C)CN(S(=O)(=O)c2ccc(NC(=O)[C@@H]3CCCN3C(=O)c3cccs3)cc2)C1 (some centres not stated) | 30* | -10 | -22 | -7 | 0 | 14
CN(C)c1cc[n+](Cc2c(Cl)cccc2Cl)cc1 | 80* | -9 | -21 | -5 | 0 | 19
CC[C@@H](C)[C@@H](C(=O)N1CCN(C(=O)OC(C)(C)C)CC1)n1cc(CCCCNC(=O)OC(C)(C)C)nn1 | 36* | 20 | -24 | -1 | 15 | -10
N#CC1=C(S)N(c2ccccc2)C(c2ccc(-c3ccccc3Cl)o2)NC1=O (configuration not stated) | -8 | -1 | 5 | -4 | 0 | 14
CC(=O)c1ccc(NC(=O)COC(=O)c2c3c(nc4ccccc24)/C(=C\c2cccs2)CCC3)cc1 | 18 | 19 | -8 | -5 | 2 | -14
CC[N+](C)(CC)CCC/C(=N/O)C(O)(c1ccccc1)c1ccccc1 | 64* | -5 | -20 | -3 | 1 | 14
COc1ccc(OC)c(CC(=O)Nc2ccc3c(c2)c(=O)n(C)n3Cc2cccc(C(F)(F)F)c2)c1 | -12 | -29 | -6 | -4 | 2 | 32

Compound activity as filed in PubChem BioAssay.
